# Assay outcomes from PubChem BioAssay.
# A selection: hits, their analogues and other compounds. The true share with any hit is near 11%.
# L3MBTL1 inh – inhibitors of human L3MBTL1. AlphaScreen L3MBTL1–H3K9me1 peptide binding. AID 485360. 0.66% of 230,000 active. Potency, µM (series often up to 57.1 µM), inactives show at the highest dose activity, negative = inhibition, hits mostly inhibitors. Q9Y468; note: % is set by controls: 0 for no effect and ±100 for the full control effect; nearly all actives have a fitted effect of over 60% in size
#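 Read-out is AlphaScreen signal from streptavidin donor and nickel chelate acceptor beads (10 ug/mL final each) bridging L3MBTL1 (50 nM) and biotinylated K9-monomethylated H3(1-15) peptide (75 nM), after 30 min compound exposure at room temperature.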
# G9a block – G9a (human) methyltransferase inhibition; 8.8% of 350,000 active; Potency, µM (titrated, usually from 102 µM), for the others: top-dose activity, negative = inhibition, actives largely listed as inhibitors; Q96KQ7; G9a H3K9 monomethylation, AlphaScreen, 2 h; AID 504332; note: % is set by controls: 0 for no effect and ±100 for the full control effect; nearly all actives have a fitted effect of over 75% in size
#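 Chemiluminescent proximity detection of H3K9 monomethylation, read after 10 min bead incubation in the dark. Reaction: 20 nM G9a, 500 nM biotin-H3K9 peptide, 20 uM SAM cofactor, 2 h, room temperature, following 15 min enzyme-compound preincubation.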
# BAZ2B block – BAZ2B (human) inhibition. 4.4% of 360,000 active. AID 504333. Potency, µM (series often up to 114 µM), for inactives: at the top dose activity change, negative = inhibition, hits mostly inhibitors. AlphaScreen BAZ2B-H3K14Ac peptide displacement; note: % is set by controls: 0 for no effect and ±100 for the full control effect; nearly all actives have a fitted effect of over 60% in size
#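 AlphaScreen displacement of biotin-H3(5-23)K14Ac peptide (50 nM final) from BAZ2B (50 nM final) in PBS pH 7.4, 0.01% Tween-20; complex preformed 30 min RT, then compounds (top 110 uM) 30 min RT, beads 20 min dark.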
# JMJD2A Tudor – JMJD2A Tudor domain (human) inhibition | AlphaScreen JMJD2A-Tudor / H3K4me3 peptide binding | Potency, µM (top dose mostly 114 µM), inactives show top-dose activity change, negative = inhibition, most hits filed as inhibitors | 4.4% of 390,000 active; note: % is set by controls: 0 for no effect and ±100 for the full control effect; nearly all actives have a fitted effect of over 50% in size
# HP1b binding inh – blocks HP1-beta chromodomain binding to methylated histone tails; AlphaScreen HP1-beta / biotin-H3K9me3 peptide binding; Potency, µM (series often up to 114 µM), without a hit: at the top dose activity change, negative = inhibition, usual class: inhibitors; 0.56% of 390,000 active; AID 540317; note: nearly all actives have a fitted effect of over 70% in size
#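 HP1-beta protein (50 nM final) preincubated 30 min at room temperature with biotinylated H3(1-18)K9me3 peptide (50 nM) in PBS pH 7.4, 0.01% Tween-20, then compound added for 30 min. AlphaScreen streptavidin donor/nickel chelate acceptor beads (10 ug/mL final), 30 min dark, luminescence read.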
# Numbers without * were called inactive; ? = inconclusive; . = no result shown; ! = not confirmed by another sample; [ ] = another dose, or the depositor's remark. Calls come from the whole dose curve; as a rule, active = well fitted inhibition curve with a large enough effect; inconclusive = small, poorly fitted or top-dose-only effect; inactive = no such curve, though single readings can be large or run the other way. Potency is the fitted concentration of half-maximal effect.
SMILES,L3MBTL1 inh,G9a block,BAZ2B block,JMJD2A Tudor,HP1b binding inh
O=S1(=O)CC(O)C(N=Nc2c(O)n(Cc3ccccc3)c3ccccc23)C1 (stereo not given),-18.5%,39.8µM*,?,-28.7%[11.4 µM],?
COc1ccc(/C=C/C(=O)NC(=S)NNC(=O)c2c(-c3ccccc3)noc2C)cc1,6.9%,?,5.6%,-11.3%,-9.5%
C#CCOCCOCCOCCNc1nc(N2CCN(C(=O)[C@H](CC(N)=O)n3cc(C(N)[C@@H](C)CC)nn3)CC2)nc(N2CCN(C(=O)[C@H](CCCCN)n3cc([C@@H](N)CC(N)=O)nn3)CC2)n1 (stereo not given in full),-5.6%,.,.,79.4µM*,22.7%
COc1ccc(N2C(=O)C(Cl)=C(Nc3ccccc3O)C2=O)cc1,.,3.55µM*,?,44.7µM*,28.2µM*
Cc1ccc(-n2nc3c(N4CCC(C(=O)N5CCCCC5)CC4)nnc(C)c3c2C)cc1,.,-10.7%[59 µM],-15.4%,-15.5%,17.4%
O=C(Nc1nnc(S(=O)(=O)N2CCCCCC2)s1)c1ccccc1F,7.3%,11.2µM*!,10µM*!,39.8µM*!,50.6%
O=C(O)c1cc(S(=O)(=O)Nc2ccc(N3CCCCC3)cc2)ccc1Cl,.,-18.3%[59 µM],-31.9%,-29.6%,10.0%
O=C(NCc1ccccn1)c1cccc(S(=O)(=O)NCc2ccccc2)c1,-3.8%,14.5%,56.2µM*,-13.0%,44.6%
CCN(CC)CCNC(=S)NC(=O)c1cn(-c2ccccc2)nc1-c1ccc(OC)cc1,.,?,?,?,2.9%
CCc1ccc(CN(C)CCc2ccccn2)cc1,-5.5%,?,44.7µM*,3.98µM*,?
CCOc1ccccc1NC1=C(Cl)C(=O)N(Cc2ccccc2)C1=O,.,4.6%[12.7 µM],?,-15.3%[11.4 µM],-31.6%
CCOC(=O)c1c(Nc2ccccc2)nnc(-c2ccccc2)c1-c1ccccc1,.,-44.4%[59 µM],-30.4%,-28.7%,16.9%
CCC(C)NC(=O)Cn1c(=O)n(-c2ccc(Cl)c(Cl)c2)c(=O)c2c(C)c(C(=O)N(CC)CC)sc21 (stereo not given),.,9.4%[59 µM],1.0%,-11.0%,1.6%
O=C(c1ccco1)N1CCN(S(=O)(=O)c2ccc(Oc3ccccc3)cc2)CC1,-8.3%,35.5µM*,-30.3%,-34.0%,-3.9%
O=C(COC(=O)/C=C/c1cccc(Cl)c1)Nc1ccc2[nH]c(=O)[nH]c2c1,0.9%,31.6µM*,-4.6%,-10.3%,36.3%
CC1=Nc2ccccc2/C1=C/c1c(N)n2c(S(=O)(=O)C(C)C)nsc2nc1=O,.,13.0%,?,-19.9%,3.8%
CCc1ccc(C(=O)c2cn(CC(=O)Nc3ccc4c(c3)OCCO4)c3ccc(C)cc3c2=O)cc1,.,-5.3%[59 µM],-11.2%,-14.6%,22.3%
CCCOc1cc(N)ccc1C(=O)OCCN(CC)CC,-0.3%,-4.1%[59 µM],-4.6%,-10.8%,34.3%
O=C(O)CSc1nnc(NC(=O)CN2CCOCC2)s1,.,?,-31.2%,3.9%,19.1%
Cc1ccc(S(=O)(=O)c2c(COC(=O)c3ccccc3Cl)c(-c3ccccc3)nn2C)cc1,.,-1.8%,6.31µM*,1.2%,26.9%
CC(C)(C)C(=O)Nc1cc(S(=O)(=O)N2CCCCC2)ccc1N1CCCCC1,.,39.8µM*,1.8%,-20.6%,28.2%
COc1ccccc1C(=O)Nc1ccc(C(=O)OCc2cc(=O)n3nc(C)sc3n2)cc1,.,23.1%[59 µM],-3.8%,-16.2%,36.0%
COC(=O)c1ccc(NC(=O)CCn2cnnn2)cc1,.,-1.3%[59 µM],7.6%,-1.6%,40.6%
COc1ccccc1N1CCN(C(=O)c2cc3c(=O)n(Cc4ccco4)ccc3nc2C)CC1,.,?,-20.6%,-1.7%,69.3%
COc1ccc(N2C(=O)c3cccc4c(N(C)CCO)ccc(c34)C2=O)cc1,-1.0%,9.3%,3.2%,-16.9%,14.2%
Cc1cc(C(=O)N/N=C/c2ccc(O)c(O)c2O)c(C)n1-c1ccccc1,?,10µM*,56.2µM*,56.2µM*,?
Cn1c(-n2cccc2)c(-c2c(-c3ccccc3)[nH]c3c2c(=O)[nH]c(=O)n3C)c(=O)[nH]c1=O,14.1µM*,-3.5%[12.7 µM],79.4µM*,-30.8%,-6.6%
CCN(CC)C(=O)c1sc2[nH]c(=S)n(-c3ccccc3)c(=O)c2c1C,-6.2%,-45.2%[0.501 µM],?,?,25.0%
Cc1nc(C)c(-c2csc(NCc3ccccc3)n2)s1,?,50.1µM*,50.1µM*,?,?
CCN(CC)CCCC(C)Nc1cc(/C=C/c2ccccc2Cl)nc2cc(Cl)ccc12 (stereo not given),.,-15.6%[12.7 µM],.,.,.
